The campaign covered roughly 310,000 compounds. About 14,000 (4.5%) showed an effect of 50% or more. The effect is printed as a negative number. This excerpt belongs to a sample that is enriched for strong results.
Each molecule was assayed against human ether-à-go-go-related gene (hERG) potassium channel (human, UniProt Q12809) (assay: primary screen, population patch clamp on CHO cells stably expressing hERG; higher = less effect of the substance).
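Further: peak tail current of the secondary pulse compared with the same well before compound.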

Chain of human ether-à-go-go-related gene (hERG) potassium channel (Q12809 whole entry, looked up): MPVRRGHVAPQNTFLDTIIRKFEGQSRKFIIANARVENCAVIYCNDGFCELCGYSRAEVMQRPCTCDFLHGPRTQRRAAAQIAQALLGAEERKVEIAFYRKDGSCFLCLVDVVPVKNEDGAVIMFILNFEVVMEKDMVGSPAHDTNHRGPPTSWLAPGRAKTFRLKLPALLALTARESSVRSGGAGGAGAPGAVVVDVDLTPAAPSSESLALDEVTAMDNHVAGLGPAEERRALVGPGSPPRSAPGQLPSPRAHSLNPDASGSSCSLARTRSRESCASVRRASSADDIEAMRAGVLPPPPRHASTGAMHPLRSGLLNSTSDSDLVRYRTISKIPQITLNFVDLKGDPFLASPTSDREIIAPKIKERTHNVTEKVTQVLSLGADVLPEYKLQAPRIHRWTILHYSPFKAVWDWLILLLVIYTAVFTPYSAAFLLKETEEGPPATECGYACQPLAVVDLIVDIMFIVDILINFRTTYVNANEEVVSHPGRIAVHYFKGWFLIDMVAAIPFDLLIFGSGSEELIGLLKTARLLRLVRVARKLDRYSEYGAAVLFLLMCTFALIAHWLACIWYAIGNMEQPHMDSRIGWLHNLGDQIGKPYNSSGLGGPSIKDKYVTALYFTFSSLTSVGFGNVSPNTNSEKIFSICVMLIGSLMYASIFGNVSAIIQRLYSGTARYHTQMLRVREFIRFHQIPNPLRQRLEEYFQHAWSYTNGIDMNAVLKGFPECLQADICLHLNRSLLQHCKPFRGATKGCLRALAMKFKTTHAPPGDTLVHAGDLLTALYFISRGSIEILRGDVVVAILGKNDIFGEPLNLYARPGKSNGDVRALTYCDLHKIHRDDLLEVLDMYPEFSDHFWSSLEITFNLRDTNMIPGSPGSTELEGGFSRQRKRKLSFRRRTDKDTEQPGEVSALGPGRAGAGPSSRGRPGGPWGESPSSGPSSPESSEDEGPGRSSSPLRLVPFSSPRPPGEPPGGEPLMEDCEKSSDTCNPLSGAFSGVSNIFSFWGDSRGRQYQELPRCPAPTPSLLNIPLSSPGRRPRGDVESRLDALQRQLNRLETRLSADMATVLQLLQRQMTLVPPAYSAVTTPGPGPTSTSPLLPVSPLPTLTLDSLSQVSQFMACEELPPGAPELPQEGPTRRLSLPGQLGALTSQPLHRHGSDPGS

| SMILES | hERG current change (%, negative = inhibition) at 10uM [%] |
| --- | --- |
| C[C@]12CCC3C(CC[C@H]4CC(O)CC[C@]34C)C1CC/C2=N/NC(=O)c1ccncc1 (some centres unmarked) | -10.8 |
| CCn1cc(C(=O)NCCCN2CCCCCC2)c(=O)c2cc(S(=O)(=O)N3CCc4ccccc4C3)ccc21 | -77.7 |
| O=[N+]([O-])c1cccc(/C=N/NC2CCS(=O)(=O)C2)c1 (centres unmarked) | 11.9 |
| CC(C)Oc1ccc(CN2CCC(n3nccc3NC(=O)C3CC3)CC2)cc1 | -79.4 |
| COc1ccccc1/C=N/NC(=O)CC(=O)NCc1ccccc1 | -2.25 |
| CC(=O)c1cccc(NC(=O)NCc2ccco2)c1 | -2.14 |
| O=C(OCCN1C(=O)c2ccccc2C1=O)c1cc2ccccc2o1 | 1.62 |
| CCCCN(CCCC)CC(O)CN(c1cc([N+](=O)[O-])ccc1OC)S(=O)(=O)c1ccccc1 (centres unmarked) | -67 |
| CCc1ccc(S(=O)(=O)Nc2cc3c(cc2N2CCOCC2)n(C)c(=O)c(=O)n3C)cc1 | -32.1 |
| CN(c1ccccc1)S(=O)(=O)c1cccc(NC(=O)CSc2nnc(C3CC3)n2C)c1 | -30.9 |
| Cc1ccc(NC(=O)C2(NC(=O)c3cccc(N4C(=O)CSC4c4ccccc4)c3)CCCCC2)cc1 (centres unmarked) | 2.72 |
| O=C(Nc1ccc(N2CCN(C(=O)c3cccs3)CC2)cc1)c1ccco1 | 17.7 |
| CN1CCN(C(=O)C2CCN(S(=O)(=O)c3ccc(F)cc3)CC2)CC1 | 5.18 |
| O=C(CNC(=O)c1ccccc1)NCC(O)c1ccc([N+](=O)[O-])cc1 (centres unmarked) | 10.7 |
| O=S(=O)(Nc1ccc(N2CCOCC2)cc1)c1ccc(F)cc1 | 4.3 |
| CN(Cc1ccccc1)CC(O)COc1ccc(CNCc2cc3ccccc3s2)cc1 (centres unmarked) | -25.7 |
| Oc1ccccc1-c1nc(N2CCCC2)c2ccccc2n1 | -13.2 |
| O=C(c1ccc([N+](=O)[O-])o1)N(Cc1nnc(-c2ccccc2Cl)o1)C1CC1 | -20.9 |
| C[C@@H]1CC[C@H]2[C@@H](C)C(=O)O[C@@H]3O[C@@]4(C)CC[C@@H]1[C@]32OO4 | 0.204 |
| Cc1ccc([N+](=O)[O-])cc1NC(=O)CSc1nnc(C)n1CC1CCCO1 (centres unmarked) | -14.6 |
| CCN1CCN(CC(=O)c2c[nH]c3ccc(C)cc23)CC1 | -4.16 |
| CN(C)S(=O)(=O)c1ccc(N2CCCC2)c(C(=O)NCc2ccc(Cl)cc2)c1 | -68.5 |
| CCCCN(CCCC)Cc1cc2ccccc2c2c1COC2 | -54.6 |
| Cc1ccc(-n2nc3ccc(NC(=O)/C=C/c4ccco4)cc3n2)cc1 | 7.32 |
| COC(=O)c1ccc(NC(=O)C23CC4CC(C2)CC(n2cncn2)(C4)C3)cc1 | -22 |
| O=C(CCCN1CCC(n2c(=O)[nH]c3ccccc32)CC1)c1ccc(F)cc1 | -73 |
| O=C1CC(c2ccco2)Cc2nc(N3CCc4ccccc4C3)ncc21 (centres unmarked) | -20.7 |

| SMILES | hERG current change (%, negative = inhibition) at 10uM [%] |
| --- | --- |
| COc1cc(OC)cc(-c2cc3nc4c(c(N5CCN(c6ncccn6)CC5)n3n2)CCCC4)c1 | 4.89 |
| CCCN1C2CCCC1CC(NC(=S)Nc1cccc(C)c1)C2 (centres unmarked) | -44.5 |
| CCC1CCC2(CC1)NC(CO)(CO)CO2 (centres unmarked) | 8.52 |
| CCCCn1c(N)c(NCc2ccccc2OC)c(=O)[nH]c1=O | 12.2 |
| O=C(CCC(=O)c1ccc(F)cc1)OCc1nnc(-c2ccc([N+](=O)[O-])cc2)o1 | -47 |
| CC(COc1ccc(/C=C/c2ccccc2)cc1)[N+](C)(C)C.[I-] (centres unmarked) | -9.04 |
| C=C(C)CSc1nnc(-c2ccccc2)n1N | -1.72 |
| COc1ccc(CN(C(=O)c2cc(=O)c3ccccc3o2)C2CCS(=O)(=O)C2)cc1 (centres unmarked) | -30.4 |
| CC(NC(=O)c1cc(S(=O)(=O)N2CCCC2)ccc1Cl)c1ccccn1 (centres unmarked) | 18.1 |
| CN(CC(=O)Nc1cccc(F)c1)C(=O)c1ccc(N2CCCCC2)c([N+](=O)[O-])c1 | -8.94 |
| COCCN1C(=O)/C(=C/c2ccc(OCc3ccc(C(=O)O)cc3)c(OC)c2)SC1=Nc1ccccc1 | 7.58 |
| CC(Oc1ccc2ccc(=O)oc2c1)C(=O)NC1CCN(Cc2ccccc2)CC1 (centres unmarked) | -75 |
| CC1CCCCN1CC(=O)NC(=O)NCc1ccccc1 (centres unmarked) | 16.8 |
| COC(=O)c1cc(N=CC2=C(O)CC(C)(C)CC2=O)cc(C(=O)OC)c1 | -16.3 |
| CCc1ccc(NC(=O)C2CCC(CNC(=O)[C@@H]3Cc4ccccc4CN3)CC2)cc1 (some centres unmarked) | 4.23 |
| CCN1C(=O)C2C(c3ccc(O)c(OC)c3)NC(C)(C(=O)OC)C2C1=O (centres unmarked) | 12.1 |
| Cc1csc(N2CCN(c3cc4c(cc3Cl)nc(-c3ccncc3)n4CCCN3CCCC3)CC2)n1 | -64.8 |
| CC/C(=N\NC(=O)c1c[nH]c2ccccc12)c1cccs1 | 10.9 |
| O=C(CN1CCN(S(=O)(=O)c2ccc(Br)cc2)CC1)N/N=C/c1cccnc1 | -31.6 |
| CCOc1ccccc1Nc1nnc(SC(C)C(=O)Nc2nc(-c3ccccc3)cs2)s1 (centres unmarked) | 1.46 |
| Cc1nnc(SCC(=O)OC2CC(C)CCC2C(C)C)[nH]c1=O (centres unmarked) | 11.1 |
| CC(C)c1ccc(S(=O)(=O)N2CCN(CC(=O)Nc3ccc(Cl)cc3F)CC2)cc1 | -15.9 |
| Nc1ncc([N+](=O)[O-])c(Oc2ccccc2F)n1 | 24.7 |
| CCOc1ccc(CCNC(=O)c2ccc(CS(=O)Cc3ccc(Cl)cc3)o2)cc1 (centres unmarked) | -14.1 |
| O=C(NCCc1ccccc1F)C1CCC(=O)N(CCCN2CCCC2=O)C1 (centres unmarked) | -7.84 |
| CCOC(=O)c1c(-c2ccccc2Cl)csc1NC(=O)CSc1nc(C)cc(=O)[nH]1 | 4.37 |
